This is an account of results in the OligoGym collection.
Further: reference of the scale not given here.

One experiment deals with DAGLA. The experiment in a line: pooled miR-30 sensor sort-seq; sequence = guide strand. The conditions noted are these: shRNA.
The sequence TTGAGGGTCGGATACTGTGGGC had a sensor-assay potency score (higher = more potent) of -1.18.
ATTCTTGGCAGTGAGGTCGTTG: the sensor-assay potency score (higher = more potent) was -0.825.
In turn, TTTGTAGCGGAGCATCTCTTGT registered a sensor-assay potency score (higher = more potent) of -1.44.
With TTCATCTGAGAGTCTGTCTTGT, the sensor-assay potency score (higher = more potent) is 0.509.
The same measure, in the same setting: then TTTTCTAAACTCTAAGAGCCAC, with -0.539; and TTGAGGTCGAGGTACTTGGTGT, with -0.552; and TATATTTATAGAATAAGCTATA, with -0.774.
In the case of TTGGCAGTGAGGTCGTTGCAGG, the sensor-assay potency score (higher = more potent) was -1.13.
TTGTAGTTCTCCAGCACCTTGT had a sensor-assay potency score (higher = more potent) of -0.221.
Still for that read-out and setting: then TTTTACAGCAATATTAGTTTGG, with 0.015; and TTTCTTCTTGTCATGGTCCACC, with -0.657.
TAGCGGAGCATCTCTTGTGAAT registered a sensor-assay potency score (higher = more potent) of -1.2.

Another experiment has as its target DAZ2. The experiment is described as above. The note with it: shRNA.
The sequence TCGTGATTATCTTCACTTCTTT gave a sensor-assay potency score (higher = more potent) of -0.86.
For TGGATAAGCAGAATAAGCCTGA, the sensor-assay potency score (higher = more potent) was -0.294.
Still for that read-out and setting: then TATACAGGCAACTGATATCCAG, with -0.956.

For another experiment, the target named is DCAF4L2. The description is as above. The note with it: shRNA.
TTAACTGAAACAACTTTACAGA showed a sensor-assay potency score (higher = more potent) of -0.678.
Sequence TCTGACTGTCTTTTTCTGCTTG came in with a sensor-assay potency score (higher = more potent) of 0.906.
In turn, TTGGAGTATCTGCAAGTCCCAC gave a sensor-assay potency score (higher = more potent) of -0.914.
For the sequence TAAACATCTCACAAACTGCTGC, the sensor-assay potency score (higher = more potent) was -0.0348.
The sequence TTCTTCGTTCACATGCACGGGT came in with a sensor-assay potency score (higher = more potent) of 0.233.
Turning to TTTGCAGAGAAGTCACTGCTGA, the sensor-assay potency score (higher = more potent) was 0.521.
Turning to TTATCTTTGACACTGAGCCCTT, the sensor-assay potency score (higher = more potent) is -0.414.
Consider TACCTATGAACAGCGACGCTGG, for which the sensor-assay potency score (higher = more potent) is -0.732.
Sequence TGTATCTTCTCTATTGACCTAT returned a sensor-assay potency score (higher = more potent) of 0.0322.
On the same count and under the same terms, then TACTGTGTTACACATTTAGTGG, with -1.02; and TTTTCTTTTGTCAACTGCCCAT, with -0.395; and TAGCTGGTTCTTTCGTAGCATG, with -1.53.

The next experiment has as its target DCHS2. The experiment is described as above. The note with it: shRNA.
TTTTCTGGAACAATACAGCTGA: the sensor-assay potency score (higher = more potent) came to 0.21.
Sequence TATATCAGTCACCTGTACCTTG yielded a sensor-assay potency score (higher = more potent) of 0.322.
Sequence TTGAGAACATAAACTGAGGTGC returned a sensor-assay potency score (higher = more potent) of 0.162.
The sequence TGAATTATCATTCTCATCCTGT had a sensor-assay potency score (higher = more potent) of 0.421.
In turn, TTCATAGTCAAACTGTCGCCGC had a sensor-assay potency score (higher = more potent) of -0.481.
ATACTTATTAAACTCAACCATT: the sensor-assay potency score (higher = more potent) is -1.29.
As to TAATCTAGAATCGCTTTTGTTG, the sensor-assay potency score (higher = more potent) was -0.749.
Turning to TGGATTATCATTGACATCCAGC, the sensor-assay potency score (higher = more potent) is -1.15.
On to TTATAGTAAAGCACTCATCAGT, for which the sensor-assay potency score (higher = more potent) is -0.223.
Same read-out and setting: then TAGAAAGAAACAAGTCTCCGGT, with 0.782; and TGTACCTTGATTACAGTCGTAT, with -0.366; and TAGAATAGGTCAATTCTCCATA, with -0.353.
